Hits are enriched below; roughly 3.8% of the tested compounds scored in any of these assays.
ATXN2 expr inh – reduces ATXN2 reporter expression in HEK-293 cells. hit rate 0.72% among 360,000. Potency, µM (doses to about 57 µM), without a hit: at the top dose activity change, negative = inhibition, actives largely listed as inhibitors. HEK-293 ATXN2-luciferase reporter, luminescence, 24 h; further: on the % scale 0 is the no-effect control and ±100 the full control effect; nearly all actives have a fitted effect of over 55% in size
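qHTS (up to 57 uM final) was run with 24 h compound exposure of reporter cells at 37 °C. Each well was multiplexed: SteadyGlo luminescence measured ATXN2-luciferase expression after a fluorogenic Gly-Phe-AFC viability readout (25 uM final).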
TGFb SMAD3 inh – TGF-b pathway inhibition; HepG2 CAGA-GFP TGF-b/SMAD3 reporter, GFP fluorescence, 18 h; TGF-beta stimulated, 500 pg/mL final; Potency, µM (titrated, usually from 46.1 µM), inactives show top-dose activity, negative = inhibition, actives largely listed as inhibitors; hit rate 1.2% among 410,000; AID 588855; further: on the % scale 0 is the no-effect control and ±100 the full control effect; nearly all actives have a fitted effect of over 65% in size
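HEPG2 CAGA-GFP cells (1000/well, DMEM with 1% FBS) were pre-incubated 2 h at 37 degrees C, given compound by pin tool, then stimulated with TGF-beta at 500 pg/mL final for 18 h before per-cell GFP fluorescence imaging.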
S2 tox – reduces viability in counter-screen for ATXN expression inhibitors | S2 cells (HEK-293 line with an ATXN2-luciferase reporter) viability, CellTiter-Fluor protease fluorescence, 24 h | Potency, µM (doses to about 56.7 µM), most hits filed as cytotoxic | hit rate 0.49% among 400,000; further: nearly all actives have a fitted effect of over 40% in size
HepG2 viability – kills HepG2 cells in TGF-b inhibitor counter-screen; hit rate 0.76% among 410,000; AID 588856; Potency, µM (doses to about 46.1 µM), inactives show top-dose activity change, negative = cytotoxicity, actives largely listed as cytotoxic; HepG2 CAGA-GFP viability, ATP luminescence, 18 h
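HepG2 CAGA-GFP cells (1000/well, DMEM with 1% FBS) received compound, then TGF-beta at 500 pg/mL final, and were incubated 18 hours at 37 degrees C. Viability was read by CellTiter-Glo luminescence. Media-only wells were set as complete cell-killing and DMSO as no toxicity.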
HT1080-NT tox – kills 2HG-producing HT-1080-NT fibrosarcoma cells | HT-1080-NT fibrosarcoma viability, CellTiter-Glo ATP luminescence, 48 h | Potency, µM (titrated, usually from 46.1 µM), inactives show top-dose activity, negative = less viability, hits mostly cytotoxic | hit rate 1.6% among 360,000 | AID 686970;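 further: NT is the 2HG producing partner of a matched IDH1 knockdown line; 0% = DMSO-treated cells and -100% = media-only wells without cells; nearly all actives have a fitted effect of over 55% in size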
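Viability of the 2HG-overproducing fibrosarcoma line after 48 hours of compound exposure at 37 degrees C was determined by luminescence with CellTiter-Glo, and concentration-effect curves were then fitted and categorized.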
HT1080 IDH1KD tx – toxicity to HT-1080 IDH1 knockdown cells (counter line). HT-1080 IDH1 knockdown viability, ATP luminescence, 48 h. Potency, µM (top dose mostly 46.1 µM), for inactives: top-dose activity, negative = toxicity, usual class: cytotoxic. hit rate 2% among 360,000. AID 686971;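 further: 0% = DMSO wells and -100% = cell-free medium wells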
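Using the IDH1-knockdown HT-1080 line run in the same batch and compound series as the NT line, viability after 48 h at 37 °C was determined by CellTiter-Glo luminescence and expressed as % activity.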
Numbers without * were called inactive; i = inactive; ? = inconclusive; nt = no result shown; [ ] = dose if it differs, or a comment. The call rests on the fitted dose curve; in most records, active means well fitted curve in the direction sought with a large enough effect; inconclusive means small, poorly fitted or top-dose-only effect, or another doubt; inactive means no such curve, though single readings can be large; an effect the other way counts as inactive or inconclusive. Potency means the concentration at half of the fitted maximal effect.

SMILES	ATXN2 expr inh	TGFb SMAD3 inh	S2 tox	HepG2 viability	HT1080-NT tox	HT1080 IDH1KD tx
CCN(CC)CCCNC1=C(Cl)C(=O)c2ccccc2C1=O	?	4.5µM*	24µM*	3.2µM*	?	21µM*
CC1CN(CCC(=O)N2CCCC(C(=O)c3nccn3C)C2)Cc2cc(Cl)ccc2O1 (stereo not given)	nt	nt	i	nt	nt	nt
O=c1c2ccc(F)cc2sn1-c1ccccc1	?	11µM*	20µM*	-110%	-25%	?
COc1ccc(-c2nc(N3CCN(S(=O)(=O)c4ccccc4)CC3)c3ccccc3n2)cc1	nt	-5%	nt	-1%	nt	nt
O=C(NCCc1ccccc1)c1coc(=O)c(Br)c1	9%	?	?	-19%	21µM*	23µM*
O=[N+]([O-])c1ccc2c(c1)C=CC2	nt	-3%	nt	9%	nt	nt
Cc1ccc(-c2n[nH]c3c2C(c2cccc(O)c2)N(c2ccc(C(=O)O)cc2)C3=O)cc1 (stereo not given)	14%	?	i	15%	29%	0%
OC(CN1C=CCc2ccccc21)c1ccc(Cl)cc1Cl (stereo not given)	nt	0%	nt	-17%	nt	nt
Cc1ccc(C(c2sc3nc(-c4ccco4)nn3c2O)N2CCC3(CC2)OCCO3)cc1 (stereo not given)	4%	-1%	i	-3%	nt	nt
O=C(CCl)N=c1sccn1Cc1ccc(Cl)cc1Cl	-35%	?	?	13µM*	5.8µM*	3.3µM*
Cc1onc(-c2ccccc2Cl)c1C(=O)Oc1cccc2cccnc12	3%	?	i	-29%	-3%	23µM*
CC1(C)CC(=O)C2=C(C1)c1c(ccc3ccccc13)NC2c1ccc(Br)o1 (stereo not given)	-24%	-20%	?	20µM*	?	?
CCOc1ccc(N)c(SSc2cc(OCC)ccc2N)c1	nt	6.3µM*	1µM*	10µM*	?	?
O=C(NC1CCCCC1)C(CCc1ccccc1)N1CCOCC1 (stereo not given)	-15%	-18%	i	-19%	26%	15%
CCCCCc1ccc(OCCCC[n+]2ccc(C)cc2)c(CCCCC)c1	-32%[11.3 µM]	11µM*	?	-97%	6.5µM*	6.5µM*
CCOc1ccc(CN2CCC(C(=O)Nc3cccc(-c4ccn[nH]4)c3)CC2)cc1Cl	?	?	?	-72%	18µM*	?
O=[N+]([O-])c1ccc(O)c(/C=N/Nc2nc3ccccc3[nH]2)c1	?	?	?	-26%	?	?
O=C(OCCN1C(=O)c2cccc3c(N4CCOCC4)ccc(c23)C1=O)c1cccc(Cl)c1	-37%	25%	nt	8%	15µM*	9.2µM*
Cc1nc(N)sc1-c1ccnc(Nc2ccc(N3CCOCC3)cc2)n1	11µM*	nt	nt	nt	nt	nt
CC1=C(c2ccc(C(C)C)cc2)S(=O)(=O)NC1=NCCCN1CCN(c2ccccc2F)CC1	nt	?	nt	-22%	nt	nt
O=C(NNC1=Nc2ccccc2SC1)c1ccc(Cl)cc1	14µM*	-6%	?	7%	?	?
CCCCn1nnnc1C(c1cc2ccccc2o1)N1CCN(c2ccccc2F)CC1 (stereo not given)	6%	nt	i	nt	16%	7%
CCc1ccc(C(=O)c2cn(CC(=O)Nc3ccc(C)c(C)c3)c3ccccc3c2=O)cc1	-7%	?	i	-6%	nt	nt
COc1cc2ccccc2cc1C(=O)Nc1ccc(N2CCN(C(=O)C(C)C)CC2)cc1	nt	15%	?	-7%	18%	0%
COc1ccc(C(=O)Nc2nc3ccccc3s2)c(OC)c1	0.79µM*	12%	i	18µM*	21µM*	21µM*
SMILES	ATXN2 expr inh	TGFb SMAD3 inh	S2 tox	HepG2 viability	HT1080-NT tox	HT1080 IDH1KD tx
c1ccc(CNc2c(-c3cccc(SC4CCCCC4)c3)nc3ccccn23)cc1	-1%	?	?	-61%	?	?
Cc1ccc2nc(NC(=O)CN(C)S(=O)(=O)c3cccc4nsnc34)sc2c1	?	-3%	i	-6%	?	8.2µM*
CC(=O)Nc1nc2cc3c(cc2s1)OCO3	8%	5%	i	-11%	-3%	-3%
CN1CCCC(CNC(=O)c2cnn(-c3nccc(-c4cccs4)n3)c2C2CC2)C1 (stereo not given)	nt	nt	i	nt	nt	nt
COc1ccc(Cl)cc1NC(=O)c1nnn(CC(=O)Nc2ccc(OC)c(OC)c2)c1N	nt	-3%	i	-3%	13%	13%
CC1CCC(C(C)C)C(OC(=O)C[n+]2cc(-c3ccc(Cl)cc3)n3c2CCC3)C1 (stereo not given)	?	11µM*	i	-36%	?	?
Cc1cccc(Nc2nc(-c3ccccn3)cs2)n1	?	?	?	-35%	0.32µM*	0.35µM*
COCCN(C)C(=O)c1cnn(-c2ncc3c(n2)-c2ccccc2CC3)c1C	nt	nt	i	nt	nt	nt
CC(C)Oc1ccc(CNS(=O)(=O)c2ccc3c(c2)C(C)(C)C(=O)N3C)cc1	7%	?	i	-34%	nt	nt
CCN(CC)CCn1c(NC(=O)c2ccc(C)cc2)nc2ccccc21	13%	-5%	i	-17%	?	-10%
N#CNC(=Nc1cccc(F)c1)SCc1cccc(F)c1	-6%	10µM*	i	-40%	0%	-7%
CCOC(=O)c1[nH]c(C=O)c(C(=O)OCC)c1C	44%	-3%	?	11%	1.6µM*	3.7µM*
COc1cccc(Nc2ccc([N+](=O)[O-])c3nonc23)c1	-12%	-23%	?	1%	15µM*	23µM*
C[C@H]1CN([C@@H](C)CO)C(=O)CCCn2nncc2CO[C@@H]1CN(C)S(=O)(=O)c1cn(C)cn1	7%	21%	i	37%	6%	11%
O=C(O)CSc1ncnc2scc(-c3ccc(Br)cc3)c12	-12%	2%	i	-16%	2%	-11%
Cc1ccc(CNc2ccc3cc(S(=O)(=O)N4CCCCC4)ccc3n2)cc1	nt	-47%	nt	-7%	nt	nt
Cc1[nH]n(-c2ccc([N+](=O)[O-])cc2)c(=O)c1C=NCCN1CCN(C(=O)c2ccc(Br)cc2)CC1	-27%	-2%	i	7.1µM*	?	?
C=C1C(=O)[C@]23C[C@H]1CCC2[C@@]1(C)C(C[C@@H]3O)[C@](C)(C(=O)OC)CC[C@@H]1OC(C)=O (stereo not given in full)	2.5µM*	1µM*	2.8µM*	5.6µM*	2.6µM*	1.2µM*
Cc1ncc2c(c1CNC(=O)c1ccccc1F)CCN(C(=O)c1ccccc1-n1cccn1)C2	nt	nt	i	nt	nt	nt
